S2 tox – reduces viability in counter-screen for ATXN expression inhibitors | AID 651635 | S2 cells (HEK-293 line with an ATXN2-luciferase reporter) viability, CellTiter-Fluor protease fluorescence, 24 h | 0.49% of 400,000 active | Potency, µM (series often up to 56.7 µM), usual class: cytotoxic; further: nearly all actives have a fitted effect of over 40% in size
KB-V1 MDR tox – KB-V1 MDR subline cytotoxicity; KB-V1 MDR cells viability, CellTiter-Glo, 72 h; Potency, µM (doses to about 46.1 µM), most hits filed as cytotoxic; 3.4% of 400,000 active; further: on the % scale 0 is the no-effect control and ±100 the full control effect; nearly all actives have a fitted effect of over 60% in size
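KB-V1, DMEM (no phenol red) + 10% FBS; cpd pin-transferred, titration series; 72 h, 37 degrees C; CellTiter-Glo, luminescence. Data normalized, curve-fit.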
HT1080NT lethal – kills 2HG-producing HT-1080-NT fibrosarcoma cells; HT-1080-NT fibrosarcoma viability, CellTiter-Glo ATP luminescence, 48 h; Potency, µM (top dose mostly 46.1 µM), without a hit: at the top dose activity, negative = less viability, usual class: cytotoxic; 1.6% of 360,000 active;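 further: NT is the 2HG producing partner of a matched IDH1 knockdown line; 0% = DMSO-treated cells and -100% = media-only wells without cells; nearly all actives have a fitted effect of over 55% in size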
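Compounds were tested in concentration-response format on HT-1080-NT cells for 48 hours at 37 degrees C. Cell viability came from CellTiter-Glo luminescence; curves were classified by r2, response magnitude and activity.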
KB-3-1 tox – kills parental KB-3-1 adenocarcinoma cells | AID 1347075 | Potency, µM (highest dose often 46.1 µM), actives largely listed as cytotoxic | KB-3-1 viability, CellTiter-Glo ATP luminescence, 72 h | 1.4% of 400,000 active; further: on the % scale 0 is the no-effect control and ±100 the full control effect; nearly all actives have a fitted effect of over 60% in size
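Viability of parental KB-3-1 cells, measured by CellTiter-Glo luminescence, followed a 72 h incubation at 37 °C with pinned compounds in phenol-red-free DMEM containing 10% FBS.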
ATXN2 expr inh – inhibitors of ATXN2 expression; HEK-293 ATXN2-luciferase reporter, luminescence, 24 h; Potency, µM (series often up to 57 µM), for the others: at the top dose activity change, negative = inhibition, actives largely listed as inhibitors; 0.72% of 360,000 active; further: on the % scale 0 is the no-effect control and ±100 the full control effect; nearly all actives have a fitted effect of over 55% in size
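qHTS (up to 57 uM final) was run with 24 h compound exposure of reporter cells at 37 °C. Each well was multiplexed: SteadyGlo luminescence measured ATXN2-luciferase expression after a fluorogenic Gly-Phe-AFC viability readout (25 uM final).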
HT1080 IDH1KD tx – kills HT-1080 cells with IDH1 knockdown. HT-1080 IDH1 knockdown viability, ATP luminescence, 48 h. Potency, µM (doses to about 46.1 µM), for the others: at the highest dose activity, negative = toxicity, most hits filed as cytotoxic. 2% of 360,000 active;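 further: 0% = DMSO wells and -100% = cell-free medium wells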
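Assay cells: HT-1080 with IDH1 knockdown, 750 per well, RPMI/5% FBS. Exposure: 48 h at 37 °C following 2 h pre-incubation. Read: CellTiter-Glo luminescence; fitted concentration-response, curve class assigned.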
An asterisk follows results filed as active; i = inactive; ? = inconclusive; . = no result shown; [ ] = dose if it differs, or a comment. The list is not random: actives were taken first. Their share in the collection is about 6.2%. The call rests on the fitted dose curve; in most records, active means well fitted curve in the direction sought with a large enough effect; inconclusive means small, poorly fitted or top-dose-only effect, or another doubt; inactive means no such curve, though single readings can be large; an effect the other way counts as inactive or inconclusive. Potency means the concentration at half of the fitted maximal effect.

SMILES	S2 tox	KB-V1 MDR tox	HT1080NT lethal	KB-3-1 tox	ATXN2 expr inh	HT1080 IDH1KD tx
C[C@@H]1O[C@@H](O[C@H]2C[C@@H](O)[C@]3(CO)[C@H]4[C@H](O)C[C@]5(C)[C@@H](C6COC(=O)C6)CC[C@]5(O)[C@@H]4CC[C@]3(O)C2)[C@H](O)[C@H](O)[C@H]1O (stereo not given in full)	?	1.64µM*	1.84µM*	?	0.562µM*	0.82µM*
COC(=O)C1=C(c2ccc(OCc3ccccc3)cc2)C[C@@H]2CC[C@H]1N2C(=O)NCCc1ccc(F)cc1	?	16.4µM*	-20.1%	?	-38.0%	?
CN[C@@H]1Cc2cccc3[nH]c(=O)n(c23)C1	.	.	.	.	-2.9%	.
Nc1nc(N)nc(NC2CC2)n1	i	.	.	.	1.3%	.
N#Cc1ncc(N=Cc2ccc(N(CCCl)CCCl)cc2)s1	i	i	?	?	?	10.3µM*
Cc1ccc(N/N=C/c2c(O)n(-c3ccccc3)c(=O)[nH]c2=O)cc1	i	i	?	i	-12.2%	2.91µM*
CC(C)C[C@H]1C(=O)N2CCC[C@H]2[C@]2(O)O[C@](NC(=O)[C@@H]3C=C4c5cccc6[nH]c(Br)c(c56)CC4N(C)C3)(C(C)C)C(=O)N12 (stereo not given in full)	i	?	-21.3%	i	-37.1%	?
COC(=O)C1=C(c2ccc(OCc3ccccc3)cc2)C[C@@H]2CC[C@H]1N2C(=O)NCCCCc1ccccc1	i	?	-21.1%	?	-18.6%	-11.4%
CC(C)Oc1ccc(C(=O)Nc2ccc3c(c2)CCCN3C(=O)c2cccs2)cc1	?	?	.	6.51µM*	?	.
C=CCn1c(O)c(C(C)=Nc2ccc(N(C)C)cc2)c(=O)[nH]c1=O	i	i	-3.5%	?	16.5%	-19.3%
COC(=O)C1=C(c2ccc(OCc3ccccc3)cc2)C[C@@H]2CC[C@H]1N2C(=O)NC1CCN(Cc2ccccc2)CC1	11.2µM*	i	?	?	12.6µM*	?
CN[C@]1(c2ccccc2Cl)CCCCC1=O	i	.	.	.	.	.
CCCCCCC(=O)c1c(O)n(-c2ccccc2OC)c(=O)[nH]c1=O (tested in a mixture with another compound)	i	?	6.5%	i	-24.0%	15.8%
COc1ccc(-n2c(O)c(/C(C)=N/Nc3ccccc3)c(=O)[nH]c2=O)cc1	i	i	1.64µM*	i	-23.2%	1.84µM*
CC1[C@H]2Cc3ccc(O)cc3[C@]1(C)CCN2CCc1ccccc1 (stereo not given in full)	i	?	?	i	-20.6%	14.6µM*
c1ccc(CCN2CCCC2)cc1	.	i	.	i	.	.
CCCCCCCCN1C(=O)[C@H](CC(=O)NCCCC)C[C@@]2(C(=O)OCC)CCCC=C12	?	20.6µM*	?	?	0.0%	?
CC(=NCCN1CCOCC1)c1c(O)n(Cc2ccccc2)c(=O)[nH]c1=O	i	i	16.4%	i	-3.7%	0.0%
COC(=O)C1=C(c2ccc(OCc3ccccc3)cc2)C[C@@H]2CC[C@H]1N2C(=O)NCCN1CCOCC1	i	i	-15.8%	i	-26.2%	-10.0%
CCS(=O)(=O)N1Cc2cc(C(=O)N(C)C)nc(-c3cccc(-c4ccc(F)cc4)c3)c2[C@H]1CCO	i	i	-1.6%	i	-14.6%	23.1µM*
COc1ccc(C(=O)OC2C[C@H]3CC[C@@H](C2)N3C)cc1OC (stereo not given in full)	i	.	.	.	.	.
CCOC(=O)c1c(-n2c(C)cc(/C=C3/C(=O)NC(=O)N(CC)C3=O)c2C)sc2c1CCCC2	i	?	-1.4%	i	-23.9%	6.1%
CCOC(=O)C1(c2ccccc2)CCN(CCc2ccc(N)cc2)CC1	i	.	.	.	-4.1%	.
NCC(=O)c1ccc2ccccc2c1	.	i	.	i	.	.
CCCCCCC(=O)c1c(O)n(-c2ccc(OC)cc2)c(=O)[nH]c1=O (tested in a mixture with another compound)	i	8.2µM*	-18.1%	i	.	-6.9%
SMILES	S2 tox	KB-V1 MDR tox	HT1080NT lethal	KB-3-1 tox	ATXN2 expr inh	HT1080 IDH1KD tx
CCC(=NCCc1c[nH]c2ccccc12)c1c(O)n(C)c(=O)n(C)c1=O	i	?	?	?	-12.4%	?
C=CCn1c(O)c(C(C)=Nc2ccc(N(CC)CC)cc2)c(=O)[nH]c1=O	?	11.6µM*	?	5.8µM*	-4.1%	?
CSc1ncc(C(=O)Nc2ccc(Cl)cc2C(=O)c2ccccc2)c(C)n1	i	i	.	i	1.0%	.
CCOc1ccccc1-n1c(O)c(C=Nc2ccc(N(CC)CC)cc2)c(=O)[nH]c1=O	i	?	?	16.4µM*	-0.7%	?
CCC(C)C1N=C(c2ccccc2)c2cc(Cl)ccc2N(CC(=O)NCc2ccco2)C1=O (stereo not given)	i	i	-3.4%	i	-10.0%	-13.3%
O=C(c1ccc2c(c1)N(Cc1c(F)cccc1Cl)C(=O)c1ccccc1S2)N1CCC2(CC1)OCCO2	i	i	.	i	-37.2%	.
CC(C)(C)c1nc(N2CCN(C(=O)c3ccco3)CC2)c2nnn(Cc3ccccc3Cl)c2n1	i	11.6µM*	-1.1%	i	-32.0%	-1.8%
Cc1ccc(-n2c(O)c(/C=C/C=Nc3ccccc3)c(=O)[nH]c2=O)cc1	?	i	0.7%	i	-1.8%	-1.7%
CCOC(=O)C(O)(c1ccc(NC(=S)NC(=O)c2ccc(Cl)cc2Cl)c(C)c1)C(F)(F)F (stereo not given)	i	?	16.4µM*	?	-15.9%	23.1µM*
N=c1c2c(n(Cc3ccc(Cl)cc3Cl)c3c1CCC3)CCCC2	i	i	20.6µM*	?	?	14.6µM*
c1ccc2c(CN3CCCCCCC3)c[nH]c2c1	?	14.6µM*	-0.9%	20.6µM*	-10.0%	?
CCOP(=O)(CCP(=O)(OCC)OCC)OCC.C[CH2][Sn]([Cl])([Cl])[CH2]C	?	?	?	?	18.9µM*	4.61µM*
ClCCN1CCCC1	i	.	.	.	8.2%	.
COC1C(C)OC(OC2CC(C)(O)Cc3cc4c(c(O)c32)C(=O)c2c(O)cc3c(c2C4=O)OC2OC3(C)C(O)C(N(C)C)C2O)C(OC)C1(C)OC (stereo not given)	?	i	?	0.461µM*	?	16.4µM*
C=CCn1c(O)c(C(CC)=Nc2ccc(N(CC)CC)cc2)c(=O)[nH]c1=O	i	14.6µM*	1.6%	23.1µM*	0.5%	-1.6%

Compound activity as filed in PubChem BioAssay.
